# Measured values published in PubChem BioAssay (EPA / NIEHS).
# Records with an inconclusive call do not appear. Activity calls are given as the source filed them. Rule for the calls: active = hit-call score of the fitted dose curve at least 0.9, where 1 is the maximum; inconclusive = response in the unintended direction; inactive = score below 0.9.
# Target: Luciferin 4-monooxygenase (Photinus pyralis) (UniProt P08659)
# Assay: CCTE_Simmons_QuantiLum_inhib_2: CCTE's Firefly Luciferase Inhibition Assay, Simmons Lab (AID 2283767);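 for AC50: potency for inhibitors that lower luciferase luminescence relative to DMSO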
# Description: CCTE_Simmons_QuantiLum_inhib_2 is a biochemical, single-readout assay that uses purified luciferase enzyme in a cell-free assay.Measurements were taken 0.5 hour after chemical dosing in a 384-well plate.CCTE_Simmons_QuantiLum_inhib_2 is the assay component measured from the CCTE_Simmons_QuantiLum_inhib_2 assay. It is designed to make measurements of enzyme activity, a form of enzyme reporter, as detected with bioluminescence signals by Luciferase-coupled Quantilum levels technology. This is a secondary assay to CCTE_Simmons_AUR_TPO to evaluate nonspecific enzyme inhibition.Data from the assay component CCTE_Simmons_QuantiLum_inhib_2 was analyzed at the endpoint, CCTE_Simmons_QuantiLum_inhib_2, in the positive analysis fitting direction relative to DMSO as the negative control and baseline of activity. Using a type of enzyme reporter, measures of enzyme activity for loss-of-signal activity can be used to understand inhibition of firefly luciferase. This is an assay endpoint to indicate nonspecific protein inhibition for comparison to aeid 1508 for thyroperoxidase inhibition. To generalize the intended target to other relatable targets, this assay endpoint is annotated to the oxidoreductase intended target family, where the subfamily is monooxygenase.
# Quanti-Lum recombinant luciferase (Promega; Madison, Wisconsin) was diluted to 76.9 ng/ml with 200mM potassium phosphate buffer supplemented with 1 mg/ml bovine serum albumin and 65ul (5ng recombinant luciferase) per well was dispensed into opaque, white 384-well plates (Greiner, BioExpress) using an automated liquid handler (BioTek MicroFlo) with a plastic 5 ul tubing cassette. Test compounds were administered using the HDRT as described earlier to achieve a 0.5% final DMSO concentration. Microplates were incubated at 37C in the dark for 30min to mimic the AUR-TPO assay conditions. Luciferase detection reagent (25 ul per well; 9.2 mM dithiothreitol, 75uM Coenzyme A, 147uM dATP, 150uM D-luciferin, 8.9 mM Tricine, 297uM (MgCO3)4.Mg(OH)2.5H20, 742uM MgSO4, 27.8uM EDTA, pH 7.8, final assay concentrations) was then added using a BMG Clariostar plate reader equipped with syringe injectors (BMG LabTech; GmbH). Plates were read using a kinetic luminescence protocol (top read) whereby each well was individually injected with luciferase detection reagent immediately prior to measurement. Three biological replicates of technical singles were run for every chemical concentration tested. A titrated range of LUCINH2 served as a positive control on each plate of the luciferase inhibition screening assay. Test chemicals were administered as a titrated series of 8 concentrations from 5 nM up to 87.5 uM [final] for 30 minutes prior to single endpoint detection. Dimethylsulfoxide [DMSO] was used as the vehicle control. Luciferase Inhibitor I [2-(5-(2-Methoxyphenyl)-1,2,4-oxadiazol-3-yl)pyridine] was used as the positive control and was administered as a titrated series of 8 concentrations from 1 nM up to 100 uM [final].
# Luciferin 4-monooxygenase (Photinus pyralis), sequence (P08659 whole entry, looked up): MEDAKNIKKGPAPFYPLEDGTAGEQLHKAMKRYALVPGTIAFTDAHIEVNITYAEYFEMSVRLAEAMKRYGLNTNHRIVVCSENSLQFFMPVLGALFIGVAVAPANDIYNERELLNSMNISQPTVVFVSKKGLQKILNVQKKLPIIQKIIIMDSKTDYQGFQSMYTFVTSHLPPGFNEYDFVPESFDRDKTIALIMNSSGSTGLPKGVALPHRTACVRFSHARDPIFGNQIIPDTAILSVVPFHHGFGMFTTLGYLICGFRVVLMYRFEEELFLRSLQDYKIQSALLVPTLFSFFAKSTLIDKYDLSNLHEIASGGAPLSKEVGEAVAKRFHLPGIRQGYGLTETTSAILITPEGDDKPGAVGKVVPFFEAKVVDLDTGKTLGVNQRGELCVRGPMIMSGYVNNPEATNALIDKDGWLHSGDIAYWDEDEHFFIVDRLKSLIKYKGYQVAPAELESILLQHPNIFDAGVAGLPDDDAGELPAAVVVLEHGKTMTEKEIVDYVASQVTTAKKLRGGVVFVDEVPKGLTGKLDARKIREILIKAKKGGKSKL
Structure (SMILES),outcome,AC50
CCCCCCCCCCCC,inactive,
CCCCCCc1ccc(N)cc1,,77.1 µM (active)
CN(Cc1cnc2nc(N)nc(N)c2n1)c1ccc(C(=O)N[C@@H](CCC(=O)O)C(=O)O)cc1,inactive,
C[C@]12CC[C@@H]3c4ccc(O)cc4CC[C@H]3[C@@H]1C[C@@H](O)[C@@H]2O,inactive,
Cc1cc(C(=C2C=CC(=Nc3ccc(S(=O)(=O)O)cc3)C=C2)c2ccc(Nc3ccc(S(=O)(=O)O)cc3)cc2)cc(S(=O)(=O)O)c1N,,42.8 µM (active)
O=C1OC2(c3ccccc31)c1cc(I)c(O)c(I)c1Oc1c2cc(I)c(O)c1I,,6.41 µM (active)
CCCCCCCCCCCCOC(=O)c1cc(O)c(O)c(O)c1,inactive,
Cc1[nH]nc2c1N=C(c1ccccc1Cl)c1cc([N+](=O)[O-])ccc1N2,,44.6 µM (active)
Cc1cc(C(C)(C)C)c(O)c(C(C)(C)C)c1,inactive,
CCc1cccc(CC)c1N(COC)C(=O)CS(=O)(=O)O,inactive,
Cc1cc(Cc2cc(C)cc(C(C)(C)C)c2O)c(O)c(C(C)(C)C)c1,inactive,
COc1cc([N+](=O)[O-])ccc1N,inactive,
